Among the test systems are T-47D breast; BT-549 breast; MDA-MB-435 melanoma; SW-620 colon; MCF7 breast; HCT-116 colon; HCC-2998 colon; KM12 colon.
What all share (assay): NCI-60 one-dose screen, 48 h (100 = growth as untreated, 0 = no growth, -100 = all killed)
Common to all, as to settings: 10 µM unless noted

Each structure is given as a SMILES string. Compounds without any hit were thinned out: in the full panel of roughly 83,000, 20% have a hit.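 Cells were grown in 96-well plates and exposed to the test compound at a single concentration for 48 hours; results are reported as percent growth, with values below 10 considered active.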 Values without a mark were called inactive. Calls of active or inactive are those of the source.

In the case of `CC(C)c1nc2ccccc2n1CC(=O)N/N=C/c1cccc(O)c1`, the growth was 103% in the assay with T-47D breast; 99.7% in the assay with BT-549 breast; 99.8% with MDA-MB-435 melanoma; 93.6% in the assay on SW-620 colon; 105% with MCF7 breast; 87% in the assay with HCT-116 colon. The growth with HCC-2998 colon is 104%; with KM12 colon, 103%.
In the case of `COc1cc2ncnc(Nc3ccc(S(=O)(=O)Nc4nccs4)cc3)c2cc1OCCCN1CCOCC1`, the growth was 106% in the assay with T-47D breast; 119% in the assay with BT-549 breast; 101% with MDA-MB-435 melanoma; 103% in the assay on SW-620 colon; 105% in the assay on MCF7 breast; 100% with HCT-116 colon. Moreover, the growth with HCC-2998 colon was 104%; with KM12 colon, 101%.
Take `CC(=O)Nc1ccc(/C=N/N2CCCCCC2)cc1`: the growth was 100% with T-47D breast; 91.5% with BT-549 breast; 95.6% with MDA-MB-435 melanoma; 100% in the assay with SW-620 colon; 92.2% in the assay on MCF7 breast; 99.5% with HCT-116 colon. Further, the results for the growth in the assay with HCC-2998 colon and with KM12 colon were 109% and 97.8%, respectively.
On to `COCc1nc(NS(=O)(=O)c2ccc(N)cc2)nc(C)c1Br`, for which the growth in the assay on T-47D breast is 96.1%; with BT-549 breast it was 106%; in the assay with MDA-MB-435 melanoma it was 107%; with SW-620 colon, 103%; in the assay with MCF7 breast it was 103%; in the assay on HCT-116 colon it was 94.3%. Further, the figures for the growth in the assay with HCC-2998 colon and with KM12 colon were 97.1% and 107%, respectively.
In the case of `CCN1C(=O)N(CC)C2C1NN=c1s/c(=C\c3ccco3)c(=O)n12` (stereo not drawn), the growth was 27.8% in the assay with T-47D breast; 53.9% in the assay with BT-549 breast; -56.9% (active) in the assay with MDA-MB-435 melanoma; 20.2% with SW-620 colon; 12.1% in the assay with MCF7 breast; 23.5% in the assay on HCT-116 colon. Further, the values for the growth in the assay with HCC-2998 colon and in the assay on KM12 colon were 23% and 15.9%, respectively.
With `O=P(O)(O)C(O)(Cc1cccnc1)P(=O)(O)O`, the growth in the assay with T-47D breast is 76.6%; with BT-549 breast it was 86.3%; with MDA-MB-435 melanoma it was 97.6%; with SW-620 colon it was 98.7%; in the assay with MCF7 breast it was 91.2%; in the assay on HCT-116 colon, 106%. Besides, the growth in the assay on HCC-2998 colon is 119%; in the assay with KM12 colon it was 100%.
For `O=C(c1ccccc1)C(CCc1ccccn1)CCc1ccccn1`, the growth is 92.3% with T-47D breast; 106% in the assay on BT-549 breast; 108% in the assay on MDA-MB-435 melanoma; 107% with SW-620 colon; 106% with MCF7 breast; 94% in the assay with HCT-116 colon. The growth in the assay with HCC-2998 colon is 96.5%; with KM12 colon, 109%.
Regarding `CCOC(=O)C1C(=O)C=C(c2cc(OC)c(OC)c(OC)c2)CC1c1sc(N(C)Cc2ccccc2)nc1Cl` (stereo not drawn), the growth in the assay on T-47D breast was 66.6%; with BT-549 breast, 92.1%; in the assay with MDA-MB-435 melanoma it was 95.1%; in the assay on SW-620 colon, 95.7%; in the assay on MCF7 breast, 77.4%; with HCT-116 colon it was 72.6%. The growth in the assay with HCC-2998 colon was 105%; in the assay with KM12 colon, 93.6%.
With `Nc1ccc(C2=NNC(=O)Cc3cc4c(cc32)OCCO4)cc1Cl`, the growth in the assay with T-47D breast was 44.2%; in the assay on BT-549 breast it was 48.5%; with MDA-MB-435 melanoma, -19.2% (active); in the assay with SW-620 colon it was 18.7%; in the assay with MCF7 breast it was 18.8%; in the assay on HCT-116 colon it was 20.1%. Further, the growth was 61.9% in the assay with HCC-2998 colon and 16% in the assay with KM12 colon.
Take `CSc1ccc(/C=C2\C=C(CC(=O)NCc3ccc(C(=O)c4ccccc4)cc3)c3cc(F)ccc32)cc1`: the growth was 31.6% in the assay with T-47D breast; 25.7% in the assay with BT-549 breast; -47.8% (active) with MDA-MB-435 melanoma; 9.98% (active) in the assay with SW-620 colon; -2.9% (active) in the assay with MCF7 breast; -28% (active) in the assay on HCT-116 colon. The growth in the assay on HCC-2998 colon was -0.5% (active); in the assay on KM12 colon it was -61.4% (active).
`CN(C)CCNC(=O)n1cc(-c2ccncc2)c(-c2cc(O)cc(Cl)c2)n1`: the growth with T-47D breast was 106%; in the assay on BT-549 breast it was 102%; with MDA-MB-435 melanoma, 51.1%; in the assay on SW-620 colon, 109%; with MCF7 breast it was 102%; in the assay with HCT-116 colon it was 86.2%. The growth was 119% in the assay with HCC-2998 colon and 106% with KM12 colon.
In the case of `O=c1c2cc(Br)cc(Br)c2nc(-c2ccc(Cl)cc2)n1/N=C/c1cccc(F)c1`, the growth with T-47D breast is 48.8%; in the assay on BT-549 breast, 74.4%; with MDA-MB-435 melanoma it was 78.8%; in the assay on SW-620 colon, 74.7%; in the assay with MCF7 breast it was 52.5%; with HCT-116 colon it was 18.5%. For the same molecule, the growth in the assay with HCC-2998 colon is 84%; in the assay on KM12 colon it was 70.2%.
On to `N/C(=N\OC(=O)c1ccccc1)C(C(=O)NOC(=O)c1ccccc1)C1CCCCC1` (stereo not drawn), for which the growth with T-47D breast was 72.1%; in the assay on BT-549 breast, 74.4%; in the assay on MDA-MB-435 melanoma it was 38.9%; with SW-620 colon, 82.1%; in the assay on MCF7 breast, 65.6%; in the assay on HCT-116 colon, 36.7%. For the same molecule, the results for the growth in the assay on HCC-2998 colon and in the assay on KM12 colon were 98% and 19.9%, respectively.
Take `Clc1cc(Cl)cc(-c2cnc3nonc3n2)c1`: the growth in the assay with T-47D breast is 59.8%; in the assay with BT-549 breast, 95.6%; with MDA-MB-435 melanoma, 103%; in the assay with SW-620 colon, 63.9%; with MCF7 breast, 69.5%; in the assay with HCT-116 colon, 72.9%. Moreover, the growth was 97.5% with HCC-2998 colon and 90% in the assay on KM12 colon.
For `Clc1cc2nc(-c3ccccc3)c(-c3ccccc3)nc2cc1Cl`, the growth in the assay with T-47D breast is 76.6%; in the assay with BT-549 breast, 118%; with MDA-MB-435 melanoma, 108%; with SW-620 colon it was 89.7%; in the assay on MCF7 breast, 78.1%; in the assay on HCT-116 colon, 84.8%. In addition, the figures for the growth with HCC-2998 colon and in the assay with KM12 colon were 94.1% and 92%, respectively.
As to `CCCCCc1c(C)[nH]c(/C=C2\N=C(c3ccc[nH]3)C=C2Oc2ccc(OC)cc2)c1C`, the growth with T-47D breast was -48.5% [100 µM] (active); in the assay on BT-549 breast, -91.5% [100 µM] (active); in the assay with MDA-MB-435 melanoma, -82.2% [100 µM] (active); in the assay with SW-620 colon it was -56.5% [100 µM] (active); with MCF7 breast, -100% [100 µM] (active); with HCT-116 colon it was -99.4% [100 µM] (active). The growth in the assay on HCC-2998 colon was -58.2% [100 µM] (active); in the assay with KM12 colon, -90.9% [100 µM] (active).
For the molecule `Cc1ccc(C)c2c1SC1=NNC(Oc3ccc(Cl)cc3)=C(C#N)C(=N)N12`, the growth was 84.4% in the assay on T-47D breast; 107% in the assay on BT-549 breast; 113% with MDA-MB-435 melanoma; 104% with SW-620 colon; 89.5% with MCF7 breast; 108% with HCT-116 colon. Also, the values for the growth with HCC-2998 colon and in the assay with KM12 colon were 105% and 109%, respectively.
Regarding `O=C(CCl)N1c2ccccc2Oc2ccc3ccccc3c21`, the growth was -62.5% (active) with T-47D breast; -67.3% (active) in the assay with BT-549 breast; -22.4% (active) in the assay on MDA-MB-435 melanoma; -81.2% (active) with SW-620 colon; 10.4% in the assay on MCF7 breast; -98.8% (active) with HCT-116 colon. Further, the growth in the assay with HCC-2998 colon is 103%; in the assay with KM12 colon it was 17.3%.
In the case of `CCCCOc1nc2ccc(C)cc2cc1/C=C/C(=O)/C=C(O)/C=C/c1cc2cc(C)ccc2nc1OCCCC`, the growth in the assay on T-47D breast was 89.2%; in the assay with BT-549 breast it was 90.8%; in the assay with MDA-MB-435 melanoma it was 107%; with SW-620 colon, 107%; in the assay with MCF7 breast it was 100%; in the assay with HCT-116 colon, 87.6%. Besides, the growth in the assay on HCC-2998 colon is 108%; in the assay with KM12 colon it was 102%.
`CCOC(=O)C(Cc1ccccc1)n1c(O)c(/C=N/c2ncc(Cc3ccc(Cl)cc3Cl)s2)sc1=S` (stereo not drawn): the growth with T-47D breast was -3.64% (active); in the assay on BT-549 breast, -1.04% (active); with MDA-MB-435 melanoma, 17.2%; in the assay with SW-620 colon it was 12%; in the assay with MCF7 breast, 3.1% (active); in the assay on HCT-116 colon, 1.61% (active). For the same molecule, the growth with HCC-2998 colon was 16.5%; in the assay on KM12 colon it was 10.8%.
For the molecule `Cc1c(C(N)=O)sc2ncn(CC(=O)NN=C3CCCCC3)c(=O)c12`, the growth was 103% in the assay on T-47D breast; 99.4% with BT-549 breast; 99% in the assay on MDA-MB-435 melanoma; 97.4% in the assay on SW-620 colon; 109% in the assay with MCF7 breast; 95.1% with HCT-116 colon. The growth in the assay with HCC-2998 colon was 106%; in the assay with KM12 colon, 115%.
For the molecule `CCN(CC)CC(=O)Nc1c(C)cc(C(=O)NN)cc1C`, the growth is 90.8% with T-47D breast; 117% in the assay with BT-549 breast; 101% with MDA-MB-435 melanoma; 101% in the assay with SW-620 colon; 98.3% in the assay with MCF7 breast; 102% in the assay on HCT-116 colon. For the same molecule, the growth is 107% in the assay with HCC-2998 colon and 98.9% in the assay with KM12 colon.
For the molecule `COc1ccc(-c2cc(-c3cc4ccccc4oc3=O)n(-c3ccccc3)n2)cc1`, the growth was 73.1% in the assay on T-47D breast; 75.1% in the assay on BT-549 breast; 100% in the assay on MDA-MB-435 melanoma; 66.6% with SW-620 colon; 76% in the assay with MCF7 breast; 2.14% (active) in the assay with HCT-116 colon. Besides, the growth in the assay with HCC-2998 colon is 103%; in the assay with KM12 colon, 69.3%.
Turning to `ClC1=NC(Cl)C(Cl)=N/C1=N\c1ncn[nH]1` (stereo not drawn), the growth in the assay with T-47D breast is -38.3% (active); in the assay on BT-549 breast, 91.4%; with MDA-MB-435 melanoma, 13.8%; with SW-620 colon, -78.7% (active); with MCF7 breast, 5.67% (active); with HCT-116 colon, -70.2% (active). For the same molecule, the growth in the assay on HCC-2998 colon is 53.6%; in the assay with KM12 colon, 26.4%.
Consider `CC(=O)Oc1ccccc1C(=O)Nc1ncc([N+](=O)[O-])s1`, for which the growth in the assay with T-47D breast was 61.7%; in the assay on BT-549 breast, -29.4% (active); in the assay with MDA-MB-435 melanoma, 24.2%; in the assay on SW-620 colon, 26.7%; in the assay on MCF7 breast it was 49.7%; with HCT-116 colon it was 3.62% (active). The growth with HCC-2998 colon was 23.3%; in the assay with KM12 colon, 24.7%.
With `CC1=CC(=O)OC1C/C=C(\C)CCC1[C@@]2(C)CCC[C@@](C)(C(=O)O)C2CC[C@@]1(C)O` (stereo partly drawn), the growth with T-47D breast was 87.3%; in the assay with BT-549 breast, 67.3%; in the assay on MDA-MB-435 melanoma, 16.7%; with SW-620 colon, 32.4%; with MCF7 breast it was 28.8%; in the assay on HCT-116 colon it was 27.9%. The growth in the assay on HCC-2998 colon was 44%; in the assay on KM12 colon it was 26.4%.

The record behind these values is PubChem BioAssay (NCI).
